In PubChem BioAssay:
Active and inactive are the calls of the source.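 Rule for the calls, unless noted: active = mean z-score across replicates of 1.96 or higher in either the MELAS or the Rieske mutant cell line; inactive = the rest.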

Columns and labels:
[1] = MELAS cybrid and Rieske KO viability enhancers – cell-based, MELAS cybrids, Rieske KO mouse fibroblasts, CellTiter-Glo, primary screen (AID 1508586); settings: low glucose;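 note: test concentration not given here; z relative to plate mean and SD of compound and empty wells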
[2] = galactose survival enhancers in mitochondrial complex I cybrids – cell-based, galactose medium, ATP luminescence, primary screen (AID 1645843;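 active = z-score of at least 1.8 in each of two replicates, scored against plate mean and spread of sample wells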;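 note: positive z means more ATP and so rescue of galactose-driven cybrid death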); settings: complex I mutant cybrid cells, 72 h, stronger effect = higher value
[3] = MELAS cybrid survival, CellTiter-Glo 48 h, stronger effect = higher value
[4] = Rieske KO mouse fibroblast survival, CellTiter-Glo 72 h

SMILES | z-score [1, 3] | z-score [1, 4] | z-score [2]
O=c1c(/C=C/c2ccccc2)cc2c(n1Cc1ccccn1)CCN(C1CCOCC1)C2 | -0.0238 (inactive) | 0.293 | 0.925 (inactive)
CCCCNC(=O)[C@@H]1C[C@H](CN2CCOCC2)CN(Cc2ccccc2)C1 | -0.071 (inactive) | -0.282 | -0.205 (inactive)
CCN1C(=O)N(C)C(=O)C12CCN(Cc1ccc(Oc3ncccn3)cc1)CC2 | 0.0802 (inactive) | -0.536 | 1.74 (inactive)
Cc1ncc(CNc2cc(C(=O)Nc3cccc(N(C)C)c3)cc(S(=O)(=O)N3CCCC3)c2)[nH]1 | -0.563 (inactive) | -0.237 | 0.295 (inactive)
Cc1csc(SCC(=O)N2CCc3c(cc(-c4csc5ccccc45)c(=O)n3C)C2)n1 | -0.151 (inactive) | 0.398 | 1.5 (inactive)
CC(C)CNC(=O)[C@H]1CNC[C@@H](CN2CCOCC2)C1 | 0.0168 (inactive) | 0.121 | -0.045 (inactive)
CCN(CC)C(=O)c1cc(-c2ccc(C)s2)cc(S(=O)(=O)N2CCOCC2)c1 | -0.0477 (inactive) | 0.74 | -0.44 (inactive)
CN(C)c1cccc(NC(=O)c2cc(NCc3cnn(C)c3)cc(S(=O)(=O)N3CCCC3)c2)c1 | -0.28 (inactive) | -0.862 | 0.265 (inactive)
CC(C)CNc1cc(C(=O)NC2Cc3ccccc3C2)cc(S(=O)(=O)NC(C)C)c1 | 0.0668 (inactive) | -0.0556 | -1.6 (inactive)
C[C@H]1NC(=O)[C@H]2CN(C(=O)Oc3ccc(Cl)cc3)CCN2C1=O | -0.514 (inactive) | 0.985 | 0.585 (inactive)
COc1ccc(CCNC2CCc3c(c(C(=O)N(C)C)nn3CC3CCCCC3)C2)cc1 (stereo not given) | -0.342 (inactive) | 0.349 | -1.19 (inactive)
Cc1ccc(C(C)CCN2CCC3(CC2)C(=O)N(C(C)C)C(=O)N3CCC(C)C)o1 (stereo not given) | -0.199 (inactive) | -0.496 | 0.91 (inactive)
CCCCNC(=O)[C@@H]1C[C@H](CN2CCOCC2)CN(Cc2ccc(OC)c(OC)c2)C1 | -0.184 (inactive) | 0.521 | 1.15 (inactive)
CCc1ccc(CNc2cnc3c(c2)c(NC(=O)c2cccnc2)c(C(=O)OC)n3CC(C)C)o1 | 3.75 (active) | 4.55 | -1.67 (inactive)
COCCCN1C(=O)N(Cc2ccccc2)C(=O)C12CCN(Cc1ccc(-c3ccco3)cc1)CC2 | 0.678 (inactive) | 0.032 | -1.64 (inactive)
C=CCn1nc(C(=O)N2CCSCC2)c2c1CCC(NCCCSC)C2 (stereo not given) | -0.0452 (inactive) | -0.019 | 0.93 (inactive)
CCOC(=O)N1CCC(NC2CCc3c(c(C(=O)N(C)C)nn3Cc3ccccc3)C2)CC1 (stereo not given) | -0.0814 (inactive) | 0.468 | -0.835 (inactive)
O=C(NCc1ccccn1)c1cc(NCC2CC2)cc(S(=O)(=O)N2CCCC2)c1 | -0.201 (inactive) | -0.67 | 0.59 (inactive)
CC(C)CNC(=O)[C@@H]1C[C@H](CN2CCOCC2)CN(Cc2ccc(O)cc2)C1 | -0.104 (inactive) | -0.186 | -0.31 (inactive)
CC(C)CNC(=O)[C@@H]1C[C@H](CN2CCOCC2)CN(Cc2ccccc2)C1 | 0.428 (inactive) | 0.562 | 0.12 (inactive)

SMILES | z-score [1, 3] | z-score [1, 4] | z-score [2]
Cc1ccccc1CN[C@H]1C[C@H]2C(=O)N[C@@H]([C@@H](C)O)C(=O)N2C1 | 0.0812 (inactive) | -0.372 | 0.715 (inactive)
Cc1ccc(N2CCN(C3CCc4c(c(C(=O)N5CCSCC5)nn4C)C3)CC2)c(C)c1 (stereo not given) | -0.0351 (inactive) | -0.612 | 0.195 (inactive)
COC(=O)c1c(NC(=O)c2ccoc2)c2cc(NC3CCSCC3)cnc2n1CC(C)C | -0.463 (inactive) | -0.31 | 0.98 (inactive)
CN1CCCC1CCNC(=O)c1cc(-c2ccccc2)cc(S(=O)(=O)N2CCSCC2)c1 (stereo not given) | -0.508 (inactive) | -0.0913 | 0.505 (inactive)
COC(=O)c1c(NC(=O)C2CC2)c2cc(NC3CCOCC3)cnc2n1Cc1ccccc1 | -0.892 (inactive) | 0.482 | -0.845 (inactive)
Cc1ccnn1CCC(=O)N1CCc2c(cc(Cc3ccccc3F)c(=O)n2Cc2cccnc2)C1 | -0.36 (inactive) | -0.461 | 0.325 (inactive)
CC[C@@H]1NC(=O)[C@H]2CN(C(=O)Oc3cccc4ccccc34)CCN2C1=O | 0.408 (inactive) | 0.404 | -1.61 (inactive)
O=C(Oc1ccccc1)N1CCN2C(=O)[C@@H]3C[C@@H](O)CN3C(=O)[C@H]2C1 | 1.95 (inactive) | -0.267 | -0.655 (inactive)
CC(C)[C@@H]1NC(=O)[C@H]2CN(C(=O)c3ccccc3Cl)CCN2C1=O | -0.296 (inactive) | -0.445 | 1.57 (inactive)
C[C@H](O)[C@H]1NC(=O)[C@@H]2C[C@H](NC(=O)Nc3cccc(F)c3)CN2C1=O | 0.0941 (inactive) | 0.103 | -0.26 (inactive)
COc1cc(CN2CCc3c(cc(Cc4ccccc4C)c(=O)n3CC3CC3)C2)ccc1O | -0.322 (inactive) | -0.319 | -1.32 (inactive)
COC(=O)c1c(NC(=O)c2ccco2)c2cc(NC3CCOCC3)cnc2n1C | -0.622 (inactive) | -0.251 | 0.7 (inactive)
COC(=O)c1c(NC(=O)C2CCC2)c2cc(NC3CCSCC3)cnc2n1CCc1ccccn1 | -0.0865 (inactive) | -0.308 | 1.1 (inactive)
COC(=O)CCN1CC(OCc2cccc(OC)c2)CN(C(=O)CCc2cccs2)CC1=O (stereo not given) | -0.467 (inactive) | -0.256 | 0.52 (inactive)
CN1CC(=O)N2CCN(C(=O)NCc3ccccc3)C[C@@H]2C1=O | -0.0344 (inactive) | -0.297 | -0.795 (inactive)
CCOC(=O)c1nn(Cc2ccccn2)c2c1CN(Cc1ccc(NC(C)=O)s1)CC2 | -0.809 (inactive) | -0.0726 | 0.55 (inactive)
O=C1[C@@H]2C[C@@H](O)CN2C(=O)[C@H]2CN(Cc3ccc(CN4CCCCC4)s3)CCN12 | -0.179 (inactive) | -0.745 | 0.32 (inactive)
CCCCNC(=O)[C@@H]1C[C@H](CN2CCOCC2)CN(Cc2ccc(O)cc2)C1 | 1.06 (inactive) | -0.315 | 0.115 (inactive)
C[C@@H](OCc1ccccc1)[C@@H]1NC(=O)[C@H]2CN(C(=O)Oc3ccccc3)CCN2C1=O | -0.153 (inactive) | -0.114 | -1.46 (inactive)
CCn1c(C(=O)OC)c(NC(C)=O)c2cc(NCc3ccc(OC)cc3)cnc21 | -0.521 (inactive) | -0.331 | -0.96 (inactive)
